Source: PubChem BioAssay
KKLEB cytotox: CF airway cell cytotoxicity counter-screen | KKLEB CF airway cells viability, ATPlite luminescence, overnight; active compounds read low; cells stimulated with P. aeruginosa culture filtrate | activity change (cytotoxicity), % at 5 µM | 0.36% of 360,000 active | AID 602141;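 active = corrected activity change at or below -50% at 5 µM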
TRPM1 prom inh: MITF TRPM1 promoter inhibition in SK-MEL-5 cells | inhibition, % at 12.5 µM | 0.83% of 330,000 active | AID 488899 | SK-MEL-5 TRPM1 promoter luciferase, 24 h;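 active = mean inhibition across replicates of 60% or more, whatever share of single replicates reaches that level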
ABHD5-PLIN5 inh: blocks binding of human ABHD5 to perilipin-5 | Q00G26+Q8WTS1 | 0.78% of 360,000 active | Split G. princeps luciferase complementation, luminescence, 4 h | inhibition, % at 4 µM;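 active = inhibition above the mean inhibition across every tested compound plus 3 SD, cut at about 22% in these data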
Target sequence (Q00G26 whole entry, looked up): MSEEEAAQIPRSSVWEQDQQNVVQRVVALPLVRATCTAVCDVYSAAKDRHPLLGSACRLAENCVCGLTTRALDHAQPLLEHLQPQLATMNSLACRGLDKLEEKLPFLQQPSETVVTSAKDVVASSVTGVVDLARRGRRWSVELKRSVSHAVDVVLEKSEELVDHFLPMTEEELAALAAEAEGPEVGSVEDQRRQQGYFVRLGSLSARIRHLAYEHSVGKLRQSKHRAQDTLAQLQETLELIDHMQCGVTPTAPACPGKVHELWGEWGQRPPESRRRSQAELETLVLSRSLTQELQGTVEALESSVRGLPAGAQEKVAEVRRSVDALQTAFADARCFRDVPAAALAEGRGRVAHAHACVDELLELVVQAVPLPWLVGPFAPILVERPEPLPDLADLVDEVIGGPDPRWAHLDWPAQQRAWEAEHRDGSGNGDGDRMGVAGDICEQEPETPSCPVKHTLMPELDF
Target sequence (Q8WTS1 whole entry, looked up): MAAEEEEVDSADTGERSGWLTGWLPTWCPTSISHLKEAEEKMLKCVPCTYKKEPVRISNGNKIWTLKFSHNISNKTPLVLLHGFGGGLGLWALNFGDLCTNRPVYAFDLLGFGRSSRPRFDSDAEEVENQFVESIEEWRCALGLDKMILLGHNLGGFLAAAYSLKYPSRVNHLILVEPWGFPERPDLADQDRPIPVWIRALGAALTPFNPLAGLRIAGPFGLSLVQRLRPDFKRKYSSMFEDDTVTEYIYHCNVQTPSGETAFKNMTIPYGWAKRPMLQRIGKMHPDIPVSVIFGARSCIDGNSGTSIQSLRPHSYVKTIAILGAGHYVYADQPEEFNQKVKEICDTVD
HIF-2a block: HIF-2a inhibition; AID 624352; 0.72% of 360,000 active; 786-0 RCC cells HIF-2a reporter, luciferase luminescence, overnight; inhibition, % at 18.8 µM;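 active = inhibition of the luminescence signal of 40% or more relative to plate controls, in a single-dose primary screen at 18.75 µM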
CF NFkB inh: inhibitors of cystic fibrosis induced NF-kB; KKLEB NF-kB-GFP reporter, PAF-induced, GFP fluorescence overnight; inhibition, % at 5 µM; 0.86% of 360,000 active; AID 588850;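 active = at least 50% inhibition at 5 µM, scaled per plate between neutral and stimulator controls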;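 note: PAF is a Pseudomonas aeruginosa culture filtrate used as stimulus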
Peg3 promoter: Peg3 promoter activity inhibition. HeLa PEG-Prom luciferase reporter, luminescence, overnight. inhibition, % at 20 µM. 1.7% of 360,000 active;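 active = inhibition of at least 50% at 20 µM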
Large screens that a line does not name were inactive. Most compounds without a hit are left out; they make up all but 3.1% or so of the library.

Cc1csc(SCC(=O)Nc2ccc(F)cc2Cl)n1	none
COc1ccc2[nH]c3c(N4CCC(O)(c5cccc(C(F)(F)F)c5)CC4)ncnc3c2c1	Peg3 promoter 56.9
Fc1ccc(C2CCNCC2COc2ccc3c(c2)OCO3)cc1 (centres undefined)	Peg3 promoter 61.4
Cc1ccc(C)c(OCCSc2nnc(-c3cccnc3)n2N)c1	none
CCc1ccc(OCc2n[nH]c(=S)n2C(C)CCCC(C)C)cc1 (centres undefined)	Peg3 promoter 111.0
COc1cc(OC)c2c(-c3ccccc3)cc(=O)oc2c1C(CCN1CCCC1)c1ccc2c(c1)OCO2 (centres undefined)	ABHD5-PLIN5 inh 22, Peg3 promoter 91
COc1ccccc1NC(=O)Cc1nnc(SCC(=O)NC2CCCCC2C)n1C (centres undefined)	none
COC(=O)Nc1ccc(S(=O)(=O)N2CCC(C(=O)N3CCCC(C)C3)CC2)cc1 (centres undefined)	none
O=C(CSc1nnnn1C1CC1)N1CCN(c2ccccc2F)CC1	none
CCOC(=O)CNC(=O)CSc1nnc(-c2c[nH]c3ccccc23)n1CC	none
CC(Sc1nnc(-c2ccncc2)n1C)C(=O)Nc1ccc(N2CCOCC2)cc1 (centres undefined)	none
O=C(N/N=C\c1cc(Cl)ccc1O)c1ccc(S(=O)(=O)N2CCCCC2)cc1	TRPM1 prom inh 66.4
COc1ccccc1C(CCNCc1ccccc1)c1ccc(OC(C)C)cc1 (centres undefined)	Peg3 promoter 100
O=c1c2ccccc2sn1-c1ccc(S(=O)(=O)N2CCCCC2)cc1	none
CCN(CC)CCCNc1nc2cc(OC)c(OC)cc2c2nc(-c3cccnc3)nn12	none
CCCCn1c(CCl)nc2cc(S(=O)(=O)N3CCOCC3)ccc21	Peg3 promoter 58
Cc1ccc(-n2sc3ccccc3c2=O)cc1S(=O)(=O)N1CCCCC1	ABHD5-PLIN5 inh 104.1
CCOc1ccc(-c2cnc(NCc3cccc4ccccc34)n2CCOC)cc1	none
CCc1ccc(OCc2n[nH]c(=S)n2Cc2ccccc2)cc1	none
COC[C@@H]1CCCN1c1ccc2c(c1)O[C@@H](COCc1ccccc1)CN([C@H](C)c1ccccc1)S2(=O)=O	none (no result: KKLEB cytotox, TRPM1 prom inh, CF NFkB inh, Peg3 promoter)
CCc1ccc(CN(C)C(=O)CCc2nc3ccccc3n(-c3ccc(OC)cc3)c2=O)cc1	Peg3 promoter 57
COC(=O)[C@]12CCCCC=C1N(Cc1ccccc1)C(=O)[C@H](CC(=O)NCCCCc1ccccc1)C2	none (no result: KKLEB cytotox, TRPM1 prom inh, CF NFkB inh, Peg3 promoter)
O=C(COC(=O)C1CCCC1)Nc1ncc(Cl)cc1Cl	none
COC(=O)Nc1ccc(S(=O)(=O)NNC(=O)c2c(O)c3ccccc3n(C)c2=O)cc1	none
Cc1ccc(S(=O)(=O)/N=C2\C(=O)c3ccccc3C([O-])=C2n2cc[n+](CCC(C)C)c2)cc1	TRPM1 prom inh 69
COCCn1c(-c2ccc(OC)cc2)cnc1SCC(=O)Nc1ccc(OC)cc1OC	Peg3 promoter 64
Cc1cccc(/C=C2\CCC(=C3SCCCS3)C2=O)c1	KKLEB cytotox -64
CC(=O)Nc1ccc(S(=O)(=O)N2CCC(NC(=O)C(Cc3cccn3C)NC(C)=O)CC2)cc1 (centres undefined)	ABHD5-PLIN5 inh 23
O=C(NC1CCCC1)C1c2ccccc2OCC(=O)N1Cc1cccnc1 (centres undefined)	none (no result: KKLEB cytotox, TRPM1 prom inh, CF NFkB inh, Peg3 promoter)
O=C(Nc1cccc(Cl)c1)NC1CCS(=O)(=O)C1 (centres undefined)	none
CCC(C)[C@@H](NC(=O)OC(C)(C)C)c1nnc(S(=O)(=O)Cc2cccc(C)c2)o1 (some centres undefined)	TRPM1 prom inh 71, ABHD5-PLIN5 inh 73, CF NFkB inh 82, Peg3 promoter 108
CC(C)(C)C1CCC(CN2C(Nc3ccccc3)=NC[C@@H]2Cc2ccccc2)CC1 (some centres undefined)	TRPM1 prom inh 95, Peg3 promoter 95
O=C(O)c1cc(-c2ccccc2)n(-c2ccc(Cl)cc2)n1	none
COc1ccc(CNCCC(c2ccc(OC(C)C)cc2)c2ccccc2OC)cc1 (centres undefined)	Peg3 promoter 113
CS(=O)(=O)N1CCN=C1SCc1ccc([N+](=O)[O-])cc1	none
CN(Cc1ccco1)C(=O)Cn1ncc2c([nH]c3ccccc32)c1=O	none
CCOC(=O)c1ccc(NC(=O)c2ccc(C)c(S(=O)(=O)N3CCOCC3)c2)cc1	TRPM1 prom inh 68.8, Peg3 promoter 92.8
COc1cc2c(cc1OC)C(c1ccc(-c3cc(Cl)ccc3Cl)o1)=NCC2	none
O=C(CCl)N(c1ccccc1)c1ccccc1	CF NFkB inh 56
O=C(c1cc(C2CC2)on1)N1CCN(C(c2ccccc2)c2ccccc2)CC1	none (no result: TRPM1 prom inh)
COc1ccc(C(=O)N2[C@@H](C(C)C)COc3cc(Br)ccc3S2(=O)=O)cc1	Peg3 promoter 55.3
CC(=O)Nc1ccc(N2CC(C)(C)C2=O)cc1	none
O=C(Cc1c(F)cccc1Cl)Nc1nccs1	none
CCCNCc1cc(OC)c(OCc2ccccc2)cc1Br	none
O=C(Nc1ccc(OC(F)(F)F)cc1)C1CCCN(C(=O)c2ccc(Cl)cc2)C1 (centres undefined)	none
CCN1CCN(Cc2ccc(NC(=O)c3ccc(C)c(NC(=O)c4cccc(-c5cn[nH]c(=O)c5)c4)c3)cc2C(F)(F)F)CC1	CF NFkB inh 72
CC(C)(C)c1ccccc1OCC(=O)NCCCn1ccnc1	none
O=S(=O)(c1ccccc1)c1nnn2c1nc(NC1CCN(Cc3ccccc3)CC1)c1cc(Cl)ccc12	Peg3 promoter 55
COc1ccc(C(CNC(=O)c2ccc(S(=O)(=O)N3CC(C)CC(C)C3)cc2)N(C)C)cc1 (centres undefined)	Peg3 promoter 71
Nc1nonc1-n1nnc(C(=O)N/N=C/c2ccc(Cl)cc2Cl)c1CN1CCCCC1	none
O=C(NC1=C(Nc2ccc(Cl)cc2)C(=O)c2ccccc2C1=O)c1ccccc1	TRPM1 prom inh 72
NC(CCc1ccccc1)c1csc(Nc2ccc(C(=O)c3ccccc3)cc2)n1 (centres undefined)	Peg3 promoter 88 (no result: TRPM1 prom inh)
c1ccc(-c2oc3ncnc(NCCCN4CCOCC4)c3c2-c2ccccc2)cc1	none
COc1cc(C)c(NC(=O)C2CCN(S(=O)(=O)c3cccs3)CC2)cc1OC	none
CC(C)N=C(N)N=C(N)Nc1ccc(Cl)cc1	none
C/C(=N\NC(=O)c1ccc(CSc2nc(C)cc(C)n2)cc1)c1ccco1	KKLEB cytotox -95, CF NFkB inh 90
CCOc1cccc(/C=N/NC(=S)Nc2ccccc2[N+](=O)[O-])c1O	HIF-2a block 48
CCCN(CCC)C(=O)c1ccc2c(=O)n(Cc3ccco3)c(=S)[nH]c2c1	none
O=C(/C=C/c1ccc(Cl)c([N+](=O)[O-])c1)Nc1cccc(NC(=O)c2ccco2)c1	Peg3 promoter 114
CCO[C@@H]1OC(C(=O)O)=C[C@H](C)[C@H]1CCCO	none
CC1CCN(Cc2nnnn2CCCC(=O)N(C)C2CCOC2)CC1 (centres undefined)	none
CCCCCCCCCn1ccc(=N)cc1	TRPM1 prom inh 65
Cc1nc2ccc(NC(=O)c3ccc(S(=O)(=O)N(C)c4ccccc4)cc3)cc2s1	Peg3 promoter 67
COc1ccc(/C=C/C(=O)c2ccc(O)cc2)cc1COc1ccc(F)cc1	none
